Measured values: PubChem BioAssay (NCATS)
Results filed as inconclusive are left out. Entries that show only a call come without a potency. Values without a mark were called inactive. Calls of active or inactive are those of the source. Calls follow the shape of the dose curve; as a rule, active = well fitted curve in the direction sought with a large enough effect; inconclusive = small, poorly fitted or top-dose-only effect, or another doubt; inactive = no such curve, though single readings can be large; an effect the other way counts as inactive or inconclusive.

Experiments:
CRL-7250 = normal cell line; test: Cytotoxic Profiling of Annotated Libraries Using Quantitative High-Throughput Screening (AID 1296008); conditions: Five cell lines viability, CellTiter-Glo ATP luminescence, 48-72 h; max response: hits give low values; also: nearly all actives have a fitted effect of over 60% in size; also: potency is read from the fitted curve at half-maximal effect
In short: (§1)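 Compounds were pin-transferred onto cells and incubated 48 or 72 hr at 37 degree Celsius, 95% humidity. CellTiter-Glo was added, plates sat 10 min at room temperature, then ATP-coupled luminescence was imaged as the viability read-out.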

HEK293 = test: as above; conditions: Five cell lines viability, CellTiter-Glo ATP luminescence, 48-72 h; max response: hits give low values
In short: as §1

HaCat [1] = test: as above; conditions: Five cell lines viability, CellTiter-Glo ATP luminescence, 48-72 h; max response: hits give low values
In short: as §1

KB-3-1 = test: as above; conditions: Five cell lines viability, CellTiter-Glo ATP luminescence, 48-72 h; max response: hits give low values
In short: as §1

NIH3T3 = test: as above; conditions: Five cell lines viability, CellTiter-Glo ATP luminescence, 48-72 h; max response: hits give low values
In short: as §1

HACAT [2] = test: qHTS assay to identify novel small-molecules to repurpose for Merkel cell carcinoma treatment (AID 1296009); conditions: MCC and control cell lines, CellTiter-Glo viability, 72 h; at 44.8 µM (top of the series) unless noted; also: nearly all actives have a fitted effect of over 60% in size
In short: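 Viability readout: ATP luminescence (CellTiter-Glo) after 72 hr drug exposure at 37 degree celsius. Dose-response format was 8 points for NPC and 11 points for MIPE; data normalized to in-plate controls.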

C33A = test: Primary qHTS to identify gynecologic anti-cancer compounds using libraries of approved drugs and bioactive compounds (AID 1345084); conditions: Gynecologic cancer cell panel viability, ATPlite luminescence, 48 h; series mostly up to 57.5 µM; also: nearly all actives have a fitted effect of over 55% in size
In short: (§2)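 Five-point cytotoxicity, 48 h drug exposure at 37 C, 5% CO2, on cells seeded 16 h beforehand. ATP content read by ATPlite luminescence.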

CAOV3 = test: as above; conditions: Gynecologic cancer cell panel viability, ATPlite luminescence, 48 h; series mostly up to 57.5 µM
In short: as §2

CASKI = test: as above; conditions: Gynecologic cancer cell panel viability, ATPlite luminescence, 48 h; series mostly up to 57.5 µM
In short: as §2

Es-2 = test: as above; conditions: Gynecologic cancer cell panel viability, ATPlite luminescence, 48 h; series mostly up to 57.5 µM
In short: as §2

HeLa = test: as above; conditions: Gynecologic cancer cell panel viability, ATPlite luminescence, 48 h; series mostly up to 57.5 µM
In short: as §2

Hek293T = test: as above; conditions: Gynecologic cancer cell panel viability, ATPlite luminescence, 48 h, control line for the selectivity index; series mostly up to 57.5 µM
In short: as §2

JEG-3 = test: as above; conditions: Gynecologic cancer cell panel viability, ATPlite luminescence, 48 h; series mostly up to 57.5 µM
In short: as §2

OV90 = test: as above; conditions: Gynecologic cancer cell panel viability, ATPlite luminescence, 48 h; series mostly up to 57.5 µM
In short: as §2

PA-1 = test: as above; conditions: Gynecologic cancer cell panel viability, ATPlite luminescence, 48 h; series mostly up to 57.5 µM
In short: as §2

| SMILES | outcome (CRL-7250) | max response (HEK293) | outcome (HaCat [1]) | max response (KB-3-1) | max response (NIH3T3) | outcome (HACAT [2]) | Potency (C33A) | Potency (CAOV3) | outcome (CASKI) | Potency (Es-2) | Potency (HeLa) | Potency (Hek293T) | Potency (JEG-3) | Potency (OV90) | Potency (PA-1) | max response (CRL-7250) | outcome (KB-3-1) | Potency (HEK293) |
| --- | --- | --- | --- | --- | --- | --- | --- | --- | --- | --- | --- | --- | --- | --- | --- | --- | --- | --- |
| CCCC(=O)Nc1cccc(NC(=O)c2ccccc2Br)c1 | inactive | -4.38% | inactive | 8.7% | 3.78% | inactive | inactive | inactive | inactive | inactive | inactive | inactive | inactive | inactive | inactive |  |  |  |
| CCC(=O)N1CCc2cc(OC)c(O)cc2C1 |  | -5.69% | inactive | -5.14% | 3.84% | inactive | inactive | inactive | inactive | inactive | inactive | inactive | inactive | inactive | inactive | -24.5% |  |  |
| CC(C)c1c(NC(=O)Nc2ccc(Cl)cc2)c(=O)n(-c2ccccc2)n1C |  | -5.54% | inactive | -6.5% | -1.6% | inactive | inactive | inactive | inactive | inactive | inactive | inactive | inactive | inactive | inactive | -6% |  |  |
| O=C(/C=C/c1ccc(O)cc1)OCC1OC(O)C(OC2OC(CO)C(O)C(O)C2O)C(O)C1O (stereo not given) | inactive | -3.95% | inactive | 8.27% | 3.74% | inactive [at 17.4 µM] | inactive | inactive | inactive | inactive | inactive | inactive | inactive | inactive | inactive |  |  |  |
| CC(=O)OC1CC(=O)C2(C)C3CC4=C(OC(C)CC4=O)OC3(C)CCC2C1(C)C (stereo not given) | inactive | 2.23% | inactive |  | 1.19% | inactive [at 17.4 µM] | inactive | inactive | inactive | inactive | inactive | inactive | inactive | inactive | inactive |  | inactive |  |
| COc1cc2c(cc1O)C(c1ccc(O)cc1)C(C)C(C)C2 (stereo not given) |  | -21.2% | inactive | -7.89% | -6.55% | inactive | inactive | inactive | inactive | inactive | inactive | inactive | inactive | inactive | inactive | -22.8% |  |  |
| C=C(C)[C@@H]1CC[C@]2(C(=O)O)CC[C@]3(C)[C@H](CCC4[C@@]5(C)CCC(=O)C(C)(C)C5C(O)C[C@]43C)C12 (stereo not given in full) |  |  | inactive | -20.6% | -1.28% | inactive [at 17.4 µM] | inactive | inactive | inactive | inactive | inactive | inactive | inactive | inactive | inactive | -6.3% |  | 4.47 µM (active) |
| C=C(COC(=O)C(C)C)C1Oc2cc(C(C)=O)ccc2C1OC(=O)C(C)C (stereo not given) |  | 1.24% | inactive | 4.68% | 0.455% | inactive | inactive | inactive | inactive | inactive | inactive | inactive | inactive | inactive | inactive | -10.7% |  |  |
| OC[C@H]1O[C@@H](OC[C@H]2O[C@@H](OCc3ccccc3)[C@H](O)[C@@H](O)[C@@H]2O)[C@H](O)[C@@H](O)[C@@H]1O | inactive | -4.26% | inactive |  | -6.32% | inactive [at 17.4 µM] | inactive | inactive | inactive | inactive | inactive | inactive | inactive | inactive | inactive |  | inactive |  |
| O=C(OCC1=CC(Cl)C(O)C(OC(=O)c2ccccc2)C1O)c1ccccc1 (stereo not given) |  | -7.58% | inactive |  | 1.71% | inactive [at 17.4 µM] | inactive | inactive | inactive | inactive | inactive | inactive | inactive | inactive | inactive | 2.93% | inactive |  |
| CC(=O)O[C@H]1C[C@@H](O)C(C)(C)C2C[C@@H](OC(C)=O)[C@]3(C)C(CC[C@@]4(C)[C@H](c5ccoc5)OC(=O)[C@H]5O[C@]543)[C@]21C (stereo not given in full) |  | -3.17% | inactive |  | 1.84% | inactive [at 17.4 µM] | inactive | inactive | inactive | inactive | inactive | inactive | inactive | inactive | inactive | -9.34% | inactive |  |
| On1ncc(C2CCNCC2)c1-c1cccc(-c2ccccc2)c1 | inactive | -1.77% | inactive | 8.99% | 1.04% | inactive | inactive | inactive | inactive | inactive | inactive | inactive | inactive | inactive | inactive |  |  |  |
| O=C(O[C@H]1[C@H](Oc2ccc(O)cc2CO)O[C@H](CO)[C@@H](O)[C@@H]1O)c1ccccc1 |  | -1.69% | inactive |  | 2.07% | inactive [at 17.4 µM] | inactive | inactive | inactive | inactive | inactive | inactive | inactive | inactive | inactive | -4.77% | inactive |  |
| C=C(C)C1Cc2c(ccc3c2OCC(c2ccc(O)cc2O)C3)O1 (stereo not given) |  | -18.8% | inactive | -21.6% | -8.17% | inactive | inactive | inactive | inactive | inactive | inactive | inactive | inactive | inactive | inactive | -23.3% |  |  |
| C[C@H](/C=C/[C@@]1(O)[C@H](C)CC(=O)CC1(C)C)O[C@@H]1O[C@H](CO[C@@H]2OC[C@@H](O)[C@H](O)[C@H]2O)[C@@H](O)[C@H](O)[C@H]1O | inactive | -7.74% | inactive |  | -1.42% | inactive [at 17.4 µM] | inactive | inactive | inactive | inactive | inactive | inactive | inactive | inactive | inactive |  | inactive |  |
| COc1c(C)c(OCC(O)C(C)(C)O)cc2c1CNC2=O (stereo not given) |  | -3.96% | inactive | 5.28% | -1.72% | inactive | inactive | inactive | inactive | inactive | inactive | inactive | inactive | inactive | inactive | 2.44% |  |  |
